Data reported in PubChem BioAssay AID1159580 (chemical genetic matrix, 2015).
Hit rate of the full screen: of about 5,500 compounds, about 2,000 (36%) were called active. Another 18% or so got no clear call; they are omitted. No stated cut-off is given here; in the data, active means normalized growth mostly below about 0.91 (no sharp cut-off); inconclusive means no clear call, values can overlap the other calls; inactive means mostly above about 0.92. Some of the results follow.

Test: chemical genetic growth profiling, strain panel (AID 1159580);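 further: tested at 20 µM; growth read once vehicle control cultures reached saturation at 30 °C; 1 = growth at the plate median or of vehicle wells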
Conditions: growth OD

Measured: normalized growth

COc1ccc(-c2cc(=O)c3c(OC(C)=O)cc(OC(C)=O)cc3o2)cc1
inactive: S. cerevisiae deletion strains, locus YJR066W, strain TOR1, stronger effect = lower value 0.922 | S. cerevisiae deletion strains, locus YJR075W, strain HOC1, stronger effect = lower value 0.946 | S. cerevisiae deletion strains, locus YKL009W, strain mrt4, stronger effect = lower value 0.994 | S. cerevisiae deletion strains, locus YKL068W, stronger effect = lower value 0.972 | S. cerevisiae deletion strains, locus YKL085W, strain MDH1 (second series), stronger effect = lower value 0.968 | S. cerevisiae deletion strains, locus YKL085W, strain MDH1, stronger effect = lower value 0.968 | S. cerevisiae deletion strains, locus YKL160W, strain elf1, stronger effect = lower value 0.974 | S. cerevisiae deletion strains, locus YKL190W, strain CNB1, stronger effect = lower value 0.967 | S. cerevisiae deletion strains, locus YKR001C, strain vps1, stronger effect = lower value 0.941 | S. cerevisiae deletion strains, locus YKR026C, strain gcn3, stronger effect = lower value 0.985 | S. cerevisiae deletion strains, locus YKR091W, strain srl3, stronger effect = lower value 0.999 | S. cerevisiae deletion strains, locus YLL001W, strain dnm1, stronger effect = lower value 0.937 | S. cerevisiae deletion strains, locus YLL026W, stronger effect = lower value 0.985 | S. cerevisiae deletion strains, locus YLL041C, strain sdh2, stronger effect = lower value 0.992 | S. cerevisiae deletion strains, locus YLR027C, strain aat2, stronger effect = lower value 0.984 | S. cerevisiae deletion strains, locus YLR039C, strain RIC1, stronger effect = lower value 0.824 | S. cerevisiae deletion strains, locus YLR058C, strain SHM2, stronger effect = lower value 0.957 | S. cerevisiae deletion strains, locus YLR102C, strain apc9, stronger effect = lower value 0.959 | S. cerevisiae deletion strains, locus YLR221C, strain rsa3, stronger effect = lower value 0.973 | S. cerevisiae deletion strains, locus YLR258W, strain gsy2, stronger effect = lower value 0.971 | S. cerevisiae deletion strains, locus YLR262C, strain YPT6 (second series), stronger effect = lower value 0.914 | S. cerevisiae deletion strains, locus YLR262C, strain YPT6, stronger effect = lower value 0.807 | S. cerevisiae deletion strains, locus YLR268W, strain sec22, stronger effect = lower value 0.964 | S. cerevisiae deletion strains, locus YLR320W, strain mms22, stronger effect = lower value 0.965 | S. cerevisiae deletion strains, locus YLR330W, strain CHS5, stronger effect = lower value 0.929 | S. cerevisiae deletion strains, locus YLR342W, strain FKS1 (second series), stronger effect = lower value 1.01 | S. cerevisiae deletion strains, locus YLR342W, strain FKS1, stronger effect = lower value 1 | S. cerevisiae deletion strains, locus YLR357W, strain rsc2, stronger effect = lower value 0.894 | S. cerevisiae deletion strains, locus YLR370C, strain arc18, stronger effect = lower value 0.992 | S. cerevisiae deletion strains, locus YLR371W, strain rom2, stronger effect = lower value 0.952 | S. cerevisiae deletion strains, locus YLR384C, strain iki3, stronger effect = lower value 0.981 | S. cerevisiae deletion strains, locus YML016C, strain PPZ1, stronger effect = lower value 0.924 | S. cerevisiae deletion strains, locus YML032C, strain rad52, stronger effect = lower value 0.964 | S. cerevisiae deletion strains, locus YML120C, strain ndi1, stronger effect = lower value 0.973 | S. cerevisiae deletion strains, locus YML124C, strain tub3, stronger effect = lower value 0.958 | S. cerevisiae deletion strains, locus YMR058W, strain fet3, stronger effect = lower value 0.983 | S. cerevisiae deletion strains, locus YMR078C, strain ctf18, stronger effect = lower value 0.963 | S. cerevisiae deletion strains, locus YMR125W, strain sto1, stronger effect = lower value 0.965 | S. cerevisiae deletion strains, locus YMR129W, stronger effect = lower value 0.981 | S. cerevisiae deletion strains, locus YMR205C, strain PFK2, stronger effect = lower value 0.976 | S. cerevisiae deletion strains, locus YMR223W, strain ubp8, stronger effect = lower value 0.946 | S. cerevisiae deletion strains, locus YMR231W, strain pep5, stronger effect = lower value 0.994 | S. cerevisiae deletion strains, locus YMR307W, strain GAS1, stronger effect = lower value 0.913 | S. cerevisiae deletion strains, locus YNL067W, strain RPL9B, stronger effect = lower value 0.945 | S. cerevisiae deletion strains, locus YNL183C, strain NPR1, stronger effect = lower value 0.84 | S. cerevisiae deletion strains, locus YNL209W, strain ssb2, stronger effect = lower value 0.996 | S. cerevisiae deletion strains, locus YNL233W, strain BNI4, stronger effect = lower value 0.89 | S. cerevisiae deletion strains, locus YNL248C, strain rpa49, stronger effect = lower value 0.955 | S. cerevisiae deletion strains, locus YNL250W, strain rad50, stronger effect = lower value 0.958 | S. cerevisiae deletion strains, locus YNL271C, strain bni1, stronger effect = lower value 0.986 | S. cerevisiae deletion strains, locus YNL298W, strain CLA4, stronger effect = lower value 0.968 | S. cerevisiae deletion strains, locus YNL322C, strain KRE1 (second series), stronger effect = lower value 0.952 | S. cerevisiae deletion strains, locus YNR049C, strain mso1, stronger effect = lower value 0.992 | S. cerevisiae deletion strains, locus YNR052C, strain pop2, stronger effect = lower value 0.949 | S. cerevisiae deletion strains, locus YOL006C, strain TOP1, stronger effect = lower value 0.97 | S. cerevisiae deletion strains, locus YOL012C, strain htz1 0.936 | S. cerevisiae deletion strains, locus YOL147C, strain pex11, stronger effect = lower value 0.945 | S. cerevisiae deletion strains, locus YOR001W, strain rrp6, stronger effect = lower value 0.967 | S. cerevisiae deletion strains, locus YOR061W, strain CKA2, stronger effect = lower value 1 | S. cerevisiae deletion strains, locus YOR069W, strain VPS5, stronger effect = lower value 0.959 | S. cerevisiae deletion strains, locus YOR070C, strain gyp1, stronger effect = lower value 0.999 | S. cerevisiae deletion strains, locus YOR080W, strain dia2, stronger effect = lower value 0.989 | S. cerevisiae deletion strains, locus YOR083W, strain WHI5, stronger effect = lower value 0.984 | S. cerevisiae deletion strains, locus YOR106W, strain vam3, stronger effect = lower value 0.988 | S. cerevisiae deletion strains, locus YOR136W, strain idh2, stronger effect = lower value 0.978 | S. cerevisiae deletion strains, locus YOR144C, strain elg1, stronger effect = lower value 0.961 | S. cerevisiae deletion strains, locus YOR184W, strain ser1, stronger effect = lower value 0.982 | S. cerevisiae deletion strains, locus YOR231W, strain MKK1, stronger effect = lower value 0.876 | S. cerevisiae deletion strains, locus YOR265W, strain rbl2, stronger effect = lower value 0.99 | S. cerevisiae deletion strains, locus YOR270C, strain vph1, stronger effect = lower value 0.889 | S. cerevisiae deletion strains, locus YOR290C, strain snf2, stronger effect = lower value 0.949 | S. cerevisiae deletion strains, locus YOR316C, strain cot1, stronger effect = lower value 0.942 | S. cerevisiae deletion strains, locus YPL051W, strain arl3, stronger effect = lower value 0.954 | S. cerevisiae deletion strains, locus YPL055C, strain LGE1, stronger effect = lower value 0.906 | S. cerevisiae deletion strains, locus YPL078C, strain atp4, stronger effect = lower value 0.967 | S. cerevisiae deletion strains, locus YPL106C, strain sse1, stronger effect = lower value 0.922 | S. cerevisiae deletion strains, locus YPL240C, strain hsp82, stronger effect = lower value 0.987 | S. cerevisiae deletion strains, locus YPL241C, strain CIN2, stronger effect = lower value 0.973 | S. cerevisiae deletion strains, locus YPR119W, strain clb2, stronger effect = lower value 0.958 | S. cerevisiae deletion strains, locus YPR141C, strain kar3, stronger effect = lower value 0.953 | S. cerevisiae deletion strains, locus YPR163C, strain tif3, stronger effect = lower value 0.981 | S. cerevisiae deletion strains, locus YPR167C, strain met16, stronger effect = lower value 0.946 | S. cerevisiae deletion strains, strain wtn01, stronger effect = lower value 0.987 | S. cerevisiae strains, strain wild type, stronger effect = lower value 0.971
active: S. cerevisiae deletion strains, locus YLR113W, strain HOG1, stronger effect = lower value 0.805 | S. cerevisiae deletion strains, locus YLR418C, strain cdc73, stronger effect = lower value 0.685 | S. cerevisiae deletion strains, locus YNL071W, strain lat1, stronger effect = lower value 0.893 | S. cerevisiae deletion strains, locus YNL307C, strain MCK1, stronger effect = lower value 0.878 | S. cerevisiae deletion strains, locus YPL256C, strain CLN2, stronger effect = lower value 0.756
